{"source": "PubChem BioAssay (Tox21)", "note": "Records with an inconclusive call do not appear. A call without a number means that no potency is given here. Values without a mark were called inactive. Activity calls are given as the source filed them. Calls follow the shape of the full dose curve.", "data": [{"biological_target": "Beta-2 adrenergic receptor (Homo sapiens) (UniProt P07550)", "sequence (P07550 whole entry, looked up)": "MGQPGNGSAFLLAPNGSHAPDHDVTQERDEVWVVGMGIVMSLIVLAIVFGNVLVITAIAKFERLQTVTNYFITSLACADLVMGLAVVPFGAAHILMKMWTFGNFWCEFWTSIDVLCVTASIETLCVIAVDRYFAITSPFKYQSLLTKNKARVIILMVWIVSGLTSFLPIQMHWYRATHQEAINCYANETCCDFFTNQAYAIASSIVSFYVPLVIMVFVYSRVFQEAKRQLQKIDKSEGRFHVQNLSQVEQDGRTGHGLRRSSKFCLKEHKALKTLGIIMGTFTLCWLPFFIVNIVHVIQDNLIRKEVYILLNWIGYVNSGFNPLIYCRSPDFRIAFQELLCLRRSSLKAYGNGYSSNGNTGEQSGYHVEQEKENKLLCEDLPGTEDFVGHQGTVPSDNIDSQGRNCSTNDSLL", "assay": "Adrenergic beta2 receptor (ADRB2) small molecule agonists, cell-based qHTS assay (AID 1963593)", "details": "CHO-ADRB2 cells, cAMP HTRF, 30 min; series mostly up to 92.4 µM", "description": "National Center for Advancing Translational Sciences [NCATS]\nDivision of Preclinical Innovation [DPI]\nU.S. Environmental Protection Agency [EPA]\nNational Institutes of Environmental Health Sciences [NIEHS]\nNational Toxicology Program [NTP]\nU.S. Food and Drug Administration [FDA]\nBeta adrenergic receptors (Beta-ARs) belong to the G-protein coupled receptor (GPCR) superfamily, includes three subtypes - beta1, beta2, and beta3. Beta1-AR is the predominant receptor subtype expressed in the heart, and beta2-AR is expressed in the kidney, lung, blood vessel and in the heart, and beta3 is found in the adipocytes. Beta1 and 2 ARs couple to Gs protein and elevate cyclic adenosine mono phosphate (cAMP), which activates protein kinase A and leads to the downstream signaling responsible for the physiological actions. Beta-AR agonists or antagonists are the most prescribed therapeutic agents for heart failure and asthma, and these were one of the first target receptors for the rational drug design. Tox21 10K compound library was screened using the cAMP-Gs dynamic assay (Cisbio Bioassays, Shelton, CT) to identify agonists/antagonists of the Gs-coupled human adrenergic, beta2 receptor (ADRB2) in the CHO-ADRB2 cell line (Codex BioSolutions, Inc. Gaithersburg, MD), which stably over-expresses ADRB2. The principle of cAMP-Gs dynamic assay is based on HTRF technology, which facilitates the fluorescence resonance energy transfer (FRET) between donor Europium cryptate and acceptor d2-labeled cAMP. The cAMP generated within cells competes with the red acceptor, d2-labled cAMP, for binding to the monoclonal anti-cAMP-cryptate (Europium donor). An increase in intracellular cAMP leads to the disruption of FRET signal, and the signal is inversely proportional to the cAMP concentration. Isoproterenol HCl (Sigma-Aldrich, St. Louis, MO) was used as a positive control in the screening.\nTox21 Assay Protocol Summary:\nCHO-ADRB2 cells were dispensed at 1,000/well in 4uL assay medium into white/solid 1536-well plates (Greiner Bio-One North America Inc., Monroe, NC) using a Multidrop Combi dispenser (ThermoFisher Scientific, Waltham, MA). The assay plates were incubated at 37C and 5% CO2 for an overnight (18-20hr). Then positive control and test compounds dissolved in DMSO were transferred to the assay plates at 23nL using a Pintool station (Wako, San Diego, CA). Following the compound and positive control transfer, 1uL stimulation mix containing 100uM IBMX and 25uM Ro-20-1724 was added to each well of the assay plates using BioRAPTR Flying Reagent Dispenser (FRD, Beckman Coulter, Brea, CA). The assay plates were incubated at room temperature for 0.5hr. Then 2.5ul each d2-labled cAMP and anti-cAMP-cryptate solutions were added separately to each well of the assay plates using an FRD and the assay plates were incubated at room temperature for 1hr.", "values": [{"smiles": "O=C(O)COc1nn(Cc2ccccc2)c2ccccc12", "Potency": "inactive"}, {"smiles": "CC(C)(C)C(O)/C=C/c1ccc2c(c1)OCO2", "note": "(stereo not given)", "Potency": "inactive"}, {"smiles": "CCN1CCC[C@H]1CNC(=O)c1c(OC)ccc(Br)c1OC", "Potency": "inactive"}, {"smiles": "CC1CCCNC1", "note": "(stereo not given)", "Potency": "inactive"}, {"smiles": "CC[C@@]1(c2ccccc2)NC(=O)N(C)C1=O", "Potency": "inactive"}, {"smiles": "CC(=O)c1ccc([N+](=O)[O-])cc1", "Potency": "inactive"}, {"smiles": "COc1cc([C@@H]2c3cc4c(cc3[C@@H](O[C@@H]3O[C@@H]5CO[C@@H](C)O[C@H]5[C@H](O)[C@H]3O)[C@H]3COC(=O)[C@H]23)OCO4)cc(OC)c1O", "Potency": "inactive"}, {"smiles": "CCCCOC(=O)CCCCC(=O)OCCCC", "Potency": "inactive"}, {"smiles": "O=C(OCCc1ccccc1)c1ccccc1", "Potency": "inactive"}, {"smiles": "C[N+](C)(C)CCOC(N)=O", "Potency": "inactive"}, {"smiles": "O=C1CCC(=O)N1Cl", "Potency": "inactive"}, {"smiles": "CC(C)O.CC(C)O.CCOC(=O)/C=C(\\C)O.CCOC(=O)/C=C(\\C)O.[Ti]", "Potency": "inactive"}, {"smiles": "O=C(CS(=O)Cc1ccco1)NC/C=C\\COc1cc(CN2CCCCC2)ccn1", "note": "(stereo not given)", "Potency": "inactive"}, {"smiles": "CCCOC(=O)c1c(Cl)c(Cl)c(Cl)c(Cl)c1C(=O)OCCC", "Potency": "inactive"}, {"smiles": "COC(=O)CCCCCCCC(=O)OC", "Potency": "inactive"}, {"smiles": "N[C@@H](CCC(=O)N[C@@H](CS)C(=O)NCC(=O)O)C(=O)O", "activation": "20.3% [at 19 µM]"}, {"smiles": "CC[C@]1(O)C[C@H]2CN(CCc3c([nH]c4ccccc34)[C@@](C(=O)OC)(c3cc4c(cc3OC)N(C=O)[C@H]3[C@@](O)(C(=O)OC)[C@H](OC(C)=O)[C@]5(CC)C=CCN6CC[C@]43[C@@H]65)C2)C1", "Potency": "inactive"}, {"smiles": "CC(C)(C)OC(=O)c1ccc(O)cc1", "Potency": "inactive"}, {"smiles": "CC(=O)Nc1ccc(OC(=O)c2ccccc2OC(C)=O)cc1", "Potency": "inactive"}, {"smiles": "O=C(/C=C/c1ccccc1)NCCO", "Potency": "inactive"}, {"smiles": "O=C(O)[C@@H]1CSCN1", "Potency": "inactive"}, {"smiles": "O=[N+]([O-])c1cccc(S(=O)(=O)O)c1", "Potency": "inactive"}, {"smiles": "CCOC(=O)NCCOc1ccc(Oc2ccccc2)cc1", "Potency": "inactive"}, {"smiles": "CCC/C=C(\\C=O)CC", "Potency": "inactive"}, {"smiles": "O=C1CCCCCCCCCCCC(=O)OCCO1", "Potency": "inactive"}, {"smiles": "Cc1cc(=O)c2c(O)c3c(O)cc(=O)c4c3c3c(cc(O)c1c23)C(C)(C)C=4O", "activation": "3.3% [at 19 µM]"}, {"smiles": "Cc1c(O)cccc1O", "Potency": "inactive"}, {"smiles": "NC(=O)Nc1nc2ccccc2[nH]1", "Potency": "inactive"}, {"smiles": "CC(C)(CO)[C@@H](O)C(=O)NCCCO", "Potency": "inactive"}, {"smiles": "SCCc1cnccn1", "Potency": "inactive"}, {"smiles": "O=C1NC(=O)c2cccc3cccc1c23", "Potency": "inactive"}, {"smiles": "CC[C@H](C)C(=O)O[C@H]1C[C@H](O)C=C2C=C[C@H](C)[C@H](CC[C@@H](O)C[C@@H](O)CC(=O)O)[C@H]21", "Potency": "inactive"}, {"smiles": "CCOc1ccc(C(=O)OCCN(CC)CC)cc1", "Potency": "inactive"}, {"smiles": "CC(=O)CCC1=C(C)CCCC1(C)C", "Potency": "inactive"}, {"smiles": "CC/C=C\\C/C=C\\C/C=C\\CCCCCCCC(=O)OCC", "Potency": "inactive"}, {"smiles": "O=C1c2ccccc2C(=O)N1SC1CCCCC1", "Potency": "inactive"}, {"smiles": "CCCCNCCCC", "Potency": "inactive"}, {"smiles": "OCCCS", "Potency": "inactive"}, {"smiles": "CCOC(=O)CC(=O)c1ccccc1", "Potency": "inactive"}, {"smiles": "CC(C)(C)Cl", "Potency": "inactive"}]}]}
